Laboratory results from PubChem BioAssay AID624483 (NMMLSC, 2012).
In all, about 360,000 compounds went through this assay and about 11,000 (3.1%) were called active. Inconclusive results (about 2%) are left out. The sample as a whole holds a higher share of actives than the screen did. Values without a mark were called inactive. No stated cut-off is given here; in the data, active means fluorescence intensity above about 16000; inconclusive means no clear call, values can overlap the other calls; inactive means below that.

Assay: compound fluorescence in toxin protease inhibitor counterscreen, primary screen, artefact control for toxin protease inhibitor project, biochemical, multiplex microsphere, HTS (AID 624483)
Conditions: compound autofluorescence counterscreen, microsphere flow cytometry; stronger effect = higher value

Compound	fluorescence intensity
COC(=O)C1[C@H]2SC(C)(C)C(C(=O)OC)N2C(=O)N1Cc1nc2ccccc2s1 (some centres not stated)	3920
CCOC(=O)c1cnc2c(c(C)nn2CC)c1Cl	4390
COCCCNC(=O)c1cccc2c(-c3ccc(O)c(OC)c3)coc12	3660
COc1ccc(-n2ncc3c(N4CCc5ccccc54)ncnc32)cc1	22400 (active)
CC(C)n1c(NCc2c[nH]c3ccccc23)nc2ccccc21	2940
CC1COC2C(O1)N(S(C)(=O)=O)CCN2S(C)(=O)=O (configuration not stated)	25700 (active)
CC(C)Oc1cc(F)ccc1-c1cc(C(=O)Nc2cccc(Cl)c2)[nH]n1	3940
CCn1c(=O)cc(SCC(=O)NCCC2=CCCCC2)c2ccccc21	2540
O=c1c2ccccc2nc(-c2ccccc2)n1-c1ccccn1	4770
CN(C(=O)COC(=O)CCCc1c[nH]c2ccccc12)c1c(N)n(Cc2ccccc2)c(=O)[nH]c1=O	3770
Cc1nc2nc(SCC(=O)Nc3cccc(F)c3)[nH]c2cc1Br	5340
Cc1ccc(-c2nnc(SCC(=O)N/N=C/c3cccs3)n2-c2ccc(C)cc2)cc1	2620
O=C(COc1ccc(-c2ccccc2)cc1)NN=C1CCCC1	4340
Cc1ccc(COc2ccc(/C=N/NC(=O)CN3CCCCC3)cc2)cc1	3530
COc1cccc(N2CCN(C3CC(=O)N(c4ccc(Cl)cc4)C3=O)CC2)c1 (configuration not stated)	2900
Cc1cccc(-n2ncc(C#N)c2-n2cccc2)c1	19100 (active)
Cc1cc(Cl)ccc1-c1nc(NCCN(C)C)nc2ccsc12	2870
COc1cccc(CN(C)C(=O)CC[C@H]2O[C@@H](n3cnc4c(NC(=O)c5ccccc5)ncnc43)[C@H](O)[C@@H]2O)c1	5840
C[C@@H]1CC2=C(C(=O)OC(C)(C)O2)[C@@H](C2CC2)O1	5730
Cc1ccc(-c2csc(SCC(=O)Nc3cc(C)on3)n2)cc1	17800 (active)
C=CCn1c(SCC(=O)NCC2CCCO2)nc2sc(C)c(C)c2c1=O (configuration not stated)	5940
O=C(CCl)Nc1ccc(Sc2ccc(NC(=O)CCl)cc2)cc1	4330
CCOc1ccc(NC(=O)c2ccccc2NS(C)(=O)=O)cc1	9540
O=C(CSc1nnc(-c2ccc(NS(=O)(=O)c3ccccc3)cc2)o1)NCC1CCCO1 (configuration not stated)	3540
CCOC(=O)N(C)c1c(CC)nc2c(OCc3ccccc3C(=O)OC)cccn12	3540
COc1ccccc1N1CCN(Cc2ccc(OC)c3ccccc23)CC1	21400 (active)

Compound	fluorescence intensity
O=S(=O)(N1CCCCC1)N1CCNCC1	9990
COc1ccc(-c2coc3c(C(=O)NC(C)C)cccc23)c(C)c1	3850
O=C(c1ccco1)N1CCN(C(=S)Nc2cc(F)cc(F)c2)CC1	5420
CCOC(=O)c1c(-c2ccccc2)oc2ccc(OCC(=O)NN)cc12	3330
CCc1nc2c(OCCOc3ccccc3)cccn2c1N(C)C(=O)c1cccs1	3880
COc1cc(Cl)cc(C2NC(=O)NC(C)=C2C(=O)NCc2ccccc2)c1O (configuration not stated)	6250
O=C(Nc1ccc(C(=O)N2CCOCC2)cc1)Nc1cccc(C(F)(F)F)c1	6040
COc1cc(NC(=O)CN2C(=O)NC(C)(c3ccc(OC(F)F)cc3)C2=O)cc(OC)c1OC (configuration not stated)	3820
Cc1oc(-c2cccc(Cl)c2)[n+]([O-])c1C	3960
CCn1c(SCC(=O)Nc2cc(C)ccc2C)nnc1-c1cnccn1	4580
Cc1cc(C)n(-c2nc(C(F)(F)F)nc3ccccc23)n1	3100
Cc1nnc(Sc2nc3c(c(=O)[nH]c(=O)n3C)n2Cc2ccccc2)s1	5620
Cc1ccc(C(=O)c2c(NC(=O)c3ccccc3)sc(C)c2C)cc1	24600 (active)
CCN(CC)c1ccc(C(=O)OCC(=O)c2ccco2)cc1	4360
COCCOC(=O)C1=C(C)Nc2nc(C)nn2C1c1ccccc1 (configuration not stated)	17100 (active)
CCn1c(O)c2ccc(C(=O)N=NC(=O)c3cccnc3)cc2c1O	22400 (active)
COC(=O)C1=C(C(=O)c2ccc(C)cc2)C(c2ccccc2)n2nnnc2N1 (configuration not stated)	2650
CCOC(=O)[C@]12CCC=C1N(Cc1ccco1)C(=O)[C@H](CC(=O)N1CCSCC1)C2	4160
CC1(C(=O)NCc2ccc(F)c(F)c2)Cc2c(-c3ccc4c(c3)OCO4)ccnc2O1 (configuration not stated)	2890
Cc1cc(C(=O)OCC(=O)Nc2ccccc2Cl)c(C)o1	8500
Cc1ccc(NC2=NC(c3ccccc3)n3c(nc(C)cc3=O)N2)cc1 (configuration not stated)	3910
COc1ccccc1-c1cc(NC(C)=O)c2ncc(-c3ccc(F)cc3)n2c1	3190
COc1ccc2c(CC(=O)NNC(=O)c3ccccc3F)coc2c1	2950
CC(C)Cn1cc(-c2cncc3nccn23)cn1	4100
C=CCn1c(COc2cccc3cccnc23)nnc1SCC(=O)OC	21200 (active)
COc1cc(Cn2c3ccc(NC(=O)CC(C)c4ccccc4)cc3c(=O)n2C)ccc1F (configuration not stated)	3950
